Results taken from PubChem BioAssay (EPA / NIEHS).
“And” between values parts separate entries of the source, which are not always exact repeats. Equal values may be shown once. A structure can be active in one record and inactive in another. The source made the active and inactive calls. Rule for the calls: active = hit-call score of the fitted dose curve at least 0.9, where 1 is the maximum; inactive = score below 0.9.

Columns and labels:
[1] = read-out: Macrophage colony-stimulating factor (MCSF), CSF1 (gene 1435); assay: BSK_hDFCGF_MCSF: BioMAP Diversity Plus: hDFCGF Assay for Macrophage colony-stimulating factor (MCSF) Biomarker Activity (AID 2283060); settings: primary human foreskin fibroblasts; actives raise or lower the signal
In short: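 Primary human foreskin fibroblasts dosed with chemical; 24 h later, M-CSF quantified by ELISA; curves fitted in both directions vs DMSO negative control.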

[2] = BSK_hDFCGF_SRB: Viability Assessment in the BioMAP Diversity Plus: hDFCGF Assay (AID 2283061); settings: primary human foreskin fibroblasts;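 note: cells exposed to compound for 24 h before the read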
In short: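 Readout is SRB absorbance at 560 nm, reflecting total protein in parallel cultures of human foreskin fibroblasts harvested 24 h after chemical dosing. Activity was fitted bidirectionally relative to DMSO.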

[3] = read-out: TIMP metallopeptidase inhibitor 1 (TIMP1), TIMP1 (gene 7076); assay: BSK_hDFCGF_TIMP1: BioMAP Diversity Plus: hDFCGF Assay for TIMP metallopeptidase inhibitor 1 (TIMP1) Biomarker Activity (AID 2283062); settings: primary human foreskin fibroblasts; actives raise or lower the signal
In short: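 Human skin fibroblasts (primary), hDFCGF system; compound exposure 24 h; TIMP-1 by ELISA; bidirectional fit vs DMSO negative control; overt cytotoxicity by SRB in parallel wells.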

[4] = read-out: Monokine induced gamma interferon (MIG), CXCL9 (gene 4283); assay: BSK_hDFCGF_MIG: BioMAP Diversity Plus: hDFCGF Assay for Monokine induced gamma interferon (MIG) Biomarker Activity (AID 2283063); settings: primary human foreskin fibroblasts; actives raise or lower the signal
In short: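 Chemicals were added to primary human foreskin fibroblast cultures, which were sampled 24 h later. MIG levels were then quantified by ELISA and responses fitted in both directions relative to DMSO.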

[5] = read-out: Matrix Metallopeptidase 1 (MMP1), MMP1 (gene 4312); assay: BSK_hDFCGF_MMP1: BioMAP Diversity Plus: hDFCGF Assay for Matrix Metallopeptidase 1 (MMP1) Biomarker Activity (AID 2283064); settings: primary human foreskin fibroblasts; actives raise or lower the signal
In short: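 Primary human foreskin fibroblasts exposed to chemicals for 24 h; MMP1 measured by ELISA. Cytotoxicity tracked by SRB staining in parallel cultures; bidirectional fit relative to DMSO.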

[6] = read-out: Vascular cell adhesion molecule 1 (VCAM1), VCAM1 (gene 7412); assay: BSK_hDFCGF_VCAM1: BioMAP Diversity Plus: hDFCGF Assay for Vascular cell adhesion molecule 1 (VCAM1) Biomarker Activity (AID 2283065); settings: primary human foreskin fibroblasts; actives raise or lower the signal;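 for AC50: VCAM-1 protein level quantified by ELISA after 24 h chemical exposure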
In short: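 Human foreskin fibroblast primary cells, chemical exposure 24 h; VCAM-1 by ELISA; bidirectional fit, DMSO = negative control/baseline.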

[7] = read-out: Plasminogen activator inhibitor-1 (PAI1), SERPINE1 (gene 5054); assay: BSK_hDFCGF_PAI1: BioMAP Diversity Plus: hDFCGF Assay for Plasminogen activator inhibitor-1 (PAI1) Biomarker Activity (AID 2283066); settings: primary human foreskin fibroblasts; actives raise or lower the signal
In short: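 PAI-1 levels, determined by ELISA, served as the endpoint in human foreskin fibroblast cultures exposed to compound for 24 h, with DMSO as baseline.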

[8] = read-out: Intercellular Adhesion Molecule 1 (ICAM1), ICAM1 (gene 3383); assay: BSK_KF3CT_ICAM1: BioMAP Diversity Plus: KF3CT Assay for Intercellular Adhesion Molecule 1 (ICAM1) Biomarker Activity (AID 2283067); settings: primary human keratinocytes with fibroblasts; actives raise or lower the signal
In short: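 ICAM-1 levels are measured by ELISA 24 h after dosing a primary human co-culture of keratinocytes and foreskin fibroblasts. Activity in either direction is fitted relative to DMSO vehicle.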

[9] = read-out: Interferon-gamma inducible Protein 10 (IP10), CXCL10 (gene 3627); assay: BSK_KF3CT_IP10: BioMAP Diversity Plus: KF3CT Assay for Interferon-gamma inducible Protein 10 (IP10) Biomarker Activity (AID 2283068); settings: primary human keratinocytes with fibroblasts; actives raise or lower the signal
In short: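 ELISA read-out of IP-10 after 24 h chemical dosing of human skin primary co-culture (keratinocytes, foreskin fibroblasts). Gain or loss of signal relative to DMSO, bidirectional curve fit.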

[10] = read-out: Interleukin-1 alpha (IL1a), IL1A (gene 3552); assay: BSK_KF3CT_IL1a: BioMAP Diversity Plus: KF3CT Assay for Interleukin-1 alpha (IL1a) Biomarker Activity (AID 2283070); settings: primary human keratinocytes with fibroblasts; actives raise or lower the signal
In short: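 Primary human keratinocyte plus foreskin fibroblast co-culture, dosed and measured at 24 h in 96-well plates. IL-1a level quantified by ELISA; bidirectional fit relative to DMSO.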

[11] = read-out: TIMP metallopeptidase inhibitor 2 (TIMP2), TIMP2 (gene 7077); assay: BSK_KF3CT_TIMP2: BioMAP Diversity Plus: KF3CT Assay for TIMP metallopeptidase inhibitor 2 (TIMP2) Biomarker Activity (AID 2283071); settings: primary human keratinocytes with fibroblasts; actives raise or lower the signal
In short: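 Keratinocyte–fibroblast co-culture, 24 h exposure; TIMP-2 ELISA, DMSO-normalised bidirectional fit. Parallel SRB (0.1%, TCA-fixed, 560 nm) total-protein staining gauges cytotoxicity.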

[12] = read-out: Transforming growth factor beta 1 (TGFb1), TGFB1 (gene 7040); assay: BSK_KF3CT_TGFb1: BioMAP Diversity Plus: KF3CT Assay for Transforming growth factor beta 1 (TGFb1) Biomarker Activity (AID 2283072); settings: primary human keratinocytes with fibroblasts; actives raise or lower the signal
In short: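 Signal changes in either direction, relative to DMSO, define activity here. TGF-b1 is read by ELISA from a human keratinocyte-fibroblast co-culture 24 h post-dose.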

[13] = read-out: C-C motif chemokine 2 (Homo sapiens) (UniProt P13500); assay: BSK_KF3CT_MCP1: BioMAP Diversity Plus: KF3CT Assay for Monocyte Chemoattractant Protein 1 (MCP1/CCL2) Biomarker Activity (AID 2283073); settings: primary human keratinocytes with fibroblasts; actives raise or lower the signal
In short: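 ELISA readout of MCP-1 after 24 h chemical dosing of a human skin primary co-culture of keratinocytes and foreskin fibroblasts. Activity was fitted in both directions against DMSO.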

[14] = read-out: Matrix Metallopeptidase 9 (MMP9), MMP9 (gene 4318); assay: BSK_KF3CT_MMP9: BioMAP Diversity Plus: KF3CT Assay for Matrix Metallopeptidase 9 (MMP9) Biomarker Activity (AID 2283074); settings: primary human keratinocytes with fibroblasts; actives raise or lower the signal;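 for AC50: MMP9 protein level quantified by ELISA in the co-culture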
In short: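 Human keratinocyte and foreskin fibroblast co-culture exposed to chemicals for 24 h; MMP9 biomarker measured by ELISA, bidirectional fitting relative to DMSO; cytotoxicity tracked by SRB total protein staining in parallel cultures.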

[15] = read-out: urokinase plasminogen activator (uPA), PLAU (gene 5328); assay: BSK_KF3CT_uPA: BioMAP Diversity Plus: KF3CT Assay for urokinase plasminogen activator (uPA) Biomarker Activity (AID 2283075); settings: primary human keratinocytes with fibroblasts; actives raise or lower the signal
In short: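 Primary human keratinocyte/foreskin fibroblast co-culture exposed to chemical; uPA measured by ELISA at 24 h. Bidirectional fit versus DMSO, with parallel SRB total-protein staining for cytotoxicity.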

CD40, CD40 (gene 958) = assay: BSK_LPS_CD40: BioMAP Diversity Plus: LPS Assay for CD40 Biomarker Activity (AID 2283076); settings: primary human HUVEC with PBMC; actives raise or lower the signal
In short: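 Cells were dosed, incubated 24 h, then assayed for CD40 by ELISA. Gain or loss of signal was analysed relative to DMSO controls. The culture paired human umbilical vein endothelium with peripheral blood mononuclear cells.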

[16] = read-out: E-selectin (Homo sapiens) (UniProt P16581); assay: BSK_LPS_Eselectin: BioMAP Diversity Plus: LPS Assay for Eselectin Biomarker Activity (AID 2283077); settings: primary human HUVEC with PBMC; actives raise or lower the signal
In short: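 Primary human vascular co-culture (endothelium plus PBMC) was dosed with chemical, then E-selectin quantified by ELISA at 24 h. Endpoint values derive from bidirectional curve fitting relative to DMSO.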

[17] = read-out: Interleukin-8 (IL8), CXCL8 (gene 3576); assay: BSK_LPS_IL8: BioMAP Diversity Plus: LPS Assay for Interleukin-8 (IL8) Biomarker Activity (AID 2283078); settings: primary human HUVEC with PBMC; actives raise or lower the signal
In short: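 Readout is IL-8 by ELISA, taken 24 h after compounds were added to LPS-stimulated endothelial/PBMC co-cultures. Both increases and decreases relative to DMSO control were scored through bidirectional fitting.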

[18] = BSK_LPS_SRB: Viability Assessment in the BioMAP Diversity Plus: LPS Assay (AID 2283079); settings: primary human HUVEC with PBMC;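 note: total protein by sulforhodamine B absorbance as a cytotoxicity measure; measured one day after compound addition; fitted in both directions against DMSO so loss or gain of signal counts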
In short: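 Readout is SRB absorbance at 560 nm (0.1% stain, TCA-fixed parallel cultures) as a total-protein cytotoxicity measure. Cells: primary human umbilical vein endothelium plus peripheral blood mononuclear cells, 24 h after chemical exposure; DMSO served as baseline.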

[19] = BSK_KF3CT_SRB: Viability Assessment in the BioMAP Diversity Plus: KF3CT Assay (AID 2283069); settings: primary human keratinocytes with fibroblasts;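 note: total protein by sulforhodamine B staining as a cytotoxicity measure; read 24 h after compound addition; fitted for both signal gain and loss against DMSO baseline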
In short: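 Human keratinocyte and foreskin fibroblast co-culture exposed to chemical for 24 h. Total protein measured in parallel cultures by 0.1% sulforhodamine B staining after 10% TCA fixation, read at 560 nm; bidirectional fit relative to DMSO.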

Measured: AC50

Sequence of E-selectin (Homo sapiens) (P16581 whole entry, looked up): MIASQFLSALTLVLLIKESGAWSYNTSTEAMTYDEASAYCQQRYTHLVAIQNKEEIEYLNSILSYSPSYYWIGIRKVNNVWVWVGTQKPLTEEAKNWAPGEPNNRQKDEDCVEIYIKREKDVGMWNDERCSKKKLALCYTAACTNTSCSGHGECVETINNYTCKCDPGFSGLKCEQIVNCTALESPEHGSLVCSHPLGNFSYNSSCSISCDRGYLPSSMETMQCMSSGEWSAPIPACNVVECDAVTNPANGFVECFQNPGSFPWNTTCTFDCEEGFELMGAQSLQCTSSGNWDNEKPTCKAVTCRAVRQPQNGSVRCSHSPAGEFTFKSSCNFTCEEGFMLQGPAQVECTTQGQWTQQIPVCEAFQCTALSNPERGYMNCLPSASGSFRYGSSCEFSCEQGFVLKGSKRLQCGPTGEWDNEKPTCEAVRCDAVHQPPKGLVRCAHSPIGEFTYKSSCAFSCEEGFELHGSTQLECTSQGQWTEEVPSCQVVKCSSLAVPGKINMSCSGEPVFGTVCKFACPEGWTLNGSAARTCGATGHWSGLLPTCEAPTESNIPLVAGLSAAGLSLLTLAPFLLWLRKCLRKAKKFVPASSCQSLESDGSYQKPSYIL

O=S(=O)(O)C(F)(F)C(F)(F)C(F)(F)C(F)(F)C(F)(F)C(F)(F)C(F)(F)C(F)(F)F
inactive: [1] | [2] | [3] | [4] | [5] | [6] | [7] | [8] | [9] | [10] | [11] | [12] | [13] | [14] | [15] | CD40, CD40 (gene 958) | [16] | [17] | [18]
active: [1] 48.1 µM and 48.4 µM | [2] 20 µM | [3] 0.485 µM | [4] 30 µM and 50.4 µM | [6] 20 µM and 29.6 µM and 30 µM | [7] 20 µM and 48.5 µM | [8] 29.9 µM | [9] 23.1 µM [middle of 5 runs] | [10] 28.1 µM and 16.4 µM | [11] 33.9 µM and 35.3 µM | [12] 30.1 µM and 31.6 µM and 31.3 µM | [13] 16.8 µM | [15] 35.6 µM and 30.4 µM | [17] 9.09 µM and 1.92 µM and 7.33 µM

O=C(O)COc1ccc(Cl)cc1Cl
not listed: [19]
inactive: all other assays above

CCC(C)(NC(=O)c1cc(Cl)c(C)c(Cl)c1)C(=O)CCl (centres undefined)
active: [1] 3.56 µM | [2] 7.6 µM | [3] 34.3 µM | [4] 6.77 µM | [5] 30.4 µM | [6] 5.49 µM | [7] 8.04 µM | [8] 16.5 µM | [9] 10.8 µM | [19] 31.8 µM | [10] 26.6 µM | [11] 16.6 µM | [12] 20 µM | [13] 15.9 µM | [14] 7.45 µM | [15] 35.5 µM | CD40, CD40 (gene 958) 3.52 µM | [16] 10.1 µM | [17] 12.2 µM | [18] 20 µM

O=C(O)C(F)(F)C(F)(F)C(F)(F)C(F)(F)C(F)(F)C(F)(F)C(F)(F)F
active: [2] 1.5 µM | [4] 30 µM | [10] 30 µM | CD40, CD40 (gene 958) 23.1 µM | [16] 16.1 µM | [17] 30 µM and 13.3 µM
inactive: [1] | [2] | [3] | [4] | [5] | [6] | [7] | [8] | [9] | [10] | [11] | [12] | [13] | [14] | [15] | CD40, CD40 (gene 958) | [16] | [17] | [18]

CC[C@H](C)[C@H]1O[C@]2(C=C[C@@H]1C)C[C@@H]1C[C@@H](C/C=C(\C)[C@@H](O[C@H]3C[C@H](OC)[C@@H](O[C@H]4C[C@H](OC)[C@@H](O)[C@H](C)O4)[C@H](C)O3)[C@@H](C)/C=C/C=C3\CO[C@@H]4[C@H](O)C(C)=C[C@@H](C(=O)O1)[C@]34O)O2 (tested in a mixture with another compound)
active: [1] 8.11 µM | [2] 6.68 µM | [3] 9.96 µM | [4] 12.9 µM | [5] 9.79 µM | [6] 9.78 µM | [7] 6.95 µM | [8] 14.1 µM | [9] 12.5 µM | [10] 6.95 µM | [11] 12.6 µM | [12] 31.7 µM | [13] 7.59 µM | [14] 5.77 µM | [15] 15.5 µM | CD40, CD40 (gene 958) 6.65 µM | [16] 9.62 µM | [17] 5.94 µM | [18] 6.41 µM

CCOC1Oc2ccc(OS(C)(=O)=O)cc2C1(C)C (centres undefined)
inactive: all assays above

COC(=O)c1ccccc1S(=O)(=O)NC(=O)N(C)c1nc(C)nc(OC)n1
not listed: [19]
inactive: all other assays above

CC(C)N(C(=O)COc1nnc(C(F)(F)F)s1)c1ccc(F)cc1
active: [1] 28.9 µM | [5] 17.7 µM | [6] 8.54 µM | [9] 30.8 µM
inactive: all other assays above

CN1CSC(=S)N(C)C1
active: [1] 10.6 µM | [4] 14.1 µM | [6] 9.28 µM | [7] 24.2 µM | [14] 14.4 µM | [16] 19 µM | [17] 13 µM
inactive: all other assays above

N#CN
not listed: [19]
inactive: all other assays above
